{"source": "PubChem BioAssay AID493170", "about": "(National Center for Advancing Translational Sciences (NCATS), 2011)", "note": "Inconclusive results are not listed. The source made the active and inactive calls. Calls follow the shape of the dose curve; as a rule, active = well fitted inhibition curve with a large enough effect; inconclusive = small, poorly fitted or top-dose-only effect, or effect the other way; inactive = flat fitted curve, though single readings scatter. % is scaled to controls: 0 for no effect and ±100 for the full control effect; potency is read from the fitted curve at half-maximal effect."}
{"target": "Ubiquitin carboxyl-terminal hydrolase 2 (Homo sapiens) (UniProt O75604)", "sequence (O75604 whole entry, looked up)": "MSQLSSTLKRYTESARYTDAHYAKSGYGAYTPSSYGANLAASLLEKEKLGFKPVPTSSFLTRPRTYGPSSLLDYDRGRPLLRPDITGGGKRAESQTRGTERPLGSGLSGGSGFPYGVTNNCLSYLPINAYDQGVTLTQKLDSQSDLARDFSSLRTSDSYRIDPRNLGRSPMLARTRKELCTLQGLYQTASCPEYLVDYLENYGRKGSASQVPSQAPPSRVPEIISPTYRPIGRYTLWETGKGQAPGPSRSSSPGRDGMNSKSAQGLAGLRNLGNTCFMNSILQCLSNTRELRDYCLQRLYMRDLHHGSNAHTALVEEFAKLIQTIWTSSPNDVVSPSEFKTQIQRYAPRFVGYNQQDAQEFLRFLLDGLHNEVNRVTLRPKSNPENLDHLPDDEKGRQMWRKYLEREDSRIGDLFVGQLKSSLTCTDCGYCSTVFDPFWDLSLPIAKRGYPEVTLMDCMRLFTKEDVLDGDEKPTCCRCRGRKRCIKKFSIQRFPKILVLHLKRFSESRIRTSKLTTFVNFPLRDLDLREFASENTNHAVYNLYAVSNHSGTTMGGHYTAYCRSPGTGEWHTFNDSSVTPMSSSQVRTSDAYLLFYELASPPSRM", "experiment": "Ub-rhodamine 110 based assay for inhibitors Ubiquitin-specific Protease USP2a; also: nearly all actives have a fitted effect of over 50% in size", "conditions": "USP2a Ub-rhodamine110 cleavage, fluorescence; series mostly up to 38.3 µM; activity change, negative = inhibition: at the top concentration", "procedure,_shortened": "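Kinetic fluorescence (485/531 nm) read each minute over 7 min after adding Ub-Rhod110 (150 nM final) to USP2a (5 nM final). The enzyme had 30 min RT exposure to compounds beforehand in Tris pH 8.0 buffer with CaCl2, CHAPS and beta-ME.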"}
{"smiles": "O=C(OCC1OC(n2ncc(=O)[nH]c2=O)C(OC(=O)c2ccccc2)C1OC(=O)c1ccccc1)c1ccccc1", "note": "(centres undefined)", "Potency": "4.47 µM (active)"}
{"smiles": "Cc1cc(C)n(C(=O)c2cccc(S(=O)(=O)N3CCCC3)c2)n1", "activity change, negative = inhibition": "2.63% (inactive)"}
{"smiles": "O=C(CCNc1cccc(Cl)c1)c1ccco1", "activity change, negative = inhibition": "10.6% (inactive)"}
{"smiles": "Cc1ccc(C(=O)O/N=C/c2c(C(F)(F)F)nn(C)c2Sc2ccc(Cl)cc2)cc1", "activity change, negative = inhibition": "6.42% (inactive)"}
{"smiles": "COc1cc(C)c(S(=O)(=O)NCc2ccc3c(c2)OCO3)cc1C", "activity change, negative = inhibition": "-4.79% (inactive)"}
{"smiles": "O=C(CCc1nc(-c2ccccc2F)no1)NC1CCCCCC1", "activity change, negative = inhibition": "1.03% (inactive)"}
{"smiles": "C=CC#CC[N+]1(CC#Cc2ccccc2)CCOCC1", "activity change, negative = inhibition": "-18.5% (inactive)"}
{"smiles": "CCNC1=C(Cl)C(=O)c2ccccc2C1=O", "activity change, negative = inhibition": "-12.4% (inactive)"}
{"smiles": "Cc1ccc(C(=O)COC(=O)CNC(=O)CN2C(=O)c3ccccc3C2=O)cc1", "activity change, negative = inhibition": "-12.6% (inactive)"}
{"smiles": "O=C1CCCc2nc(N3CCN(c4ccccc4)CC3)ncc21", "activity change, negative = inhibition": "-18.7% (inactive)"}
{"smiles": "CCCc1nc(SCC(N)=O)[nH]c(=O)c1CC", "activity change, negative = inhibition": "0.11% (inactive)"}
{"smiles": "Cc1ccc(S(=O)(=O)N2[C@@H](c3ccc(C(C)(C)C)cc3)C(C(=O)O)=CC[C@H]2c2ccc(C(C)C)cc2)cc1", "Potency": "3.98 µM (active)"}
{"smiles": "CC(C)(C)NC(=O)C(c1ccco1)N(C(=O)c1ccc(CN2CCOCC2)o1)c1ccccc1", "note": "(centres undefined)", "activity change, negative = inhibition": "-10.5% (inactive)"}
{"smiles": "CCCCNc1nc2ccccc2nc1NS(=O)(=O)c1cccs1", "activity change, negative = inhibition": "-9% (inactive)"}
{"smiles": "CCOC(=O)C1CCCN(CC(=O)Nc2c(C(=O)OC)[nH]c3ccc(C)cc23)C1", "note": "(centres undefined)", "activity change, negative = inhibition": "-7.18% (inactive)"}
{"smiles": "Cc1cccn2c(=O)c3cc(C(=O)NCCN4CCOCC4)c(=N)n(CCN4CCOCC4)c3nc12", "activity change, negative = inhibition": "-12.3% (inactive)"}
{"smiles": "O=C(CN1CCOCC1)Nc1ccc(C2CCCCC2)cc1", "activity change, negative = inhibition": "14.6% (inactive)"}
{"smiles": "CCOC(=O)CN1C(=O)S/C(=C/c2ccc(O)c([N+](=O)[O-])c2)C1=O", "activity change, negative = inhibition": "-15% (inactive)"}
{"smiles": "C=CCn1c(O)c(C(CC)=NCCN2CCOCC2)c(=O)[nH]c1=O", "activity change, negative = inhibition": "-2.11% (inactive)"}
{"smiles": "O=C(N/N=C/C=C/c1ccccc1)c1ccncc1", "activity change, negative = inhibition": "-5.04% (inactive)"}
{"smiles": "COC(=O)c1[nH]c(=O)c2ccccc2c1OCc1ccccc1", "activity change, negative = inhibition": "5.2% (inactive)"}
{"smiles": "COCCN1Cc2cccc(C(=O)N3CCN(c4cc(C)ccc4C)CC3)c2C1=O", "activity change, negative = inhibition": "-4.98% (inactive)"}
{"smiles": "O=S(=O)(c1cc(Cl)ccc1Cl)N1CCNCC1", "activity change, negative = inhibition": "-6.69% (inactive)"}
{"smiles": "CC1=NN(C(=O)c2csc(C)c2C)C(O)(C(F)(F)F)C1", "note": "(centres undefined)", "activity change, negative = inhibition": "-1.72% (inactive)"}
{"smiles": "Cc1cccc(Nc2nc(NCc3ccco3)c3ccccc3n2)c1", "activity change, negative = inhibition": "-11.2% (inactive)"}
{"smiles": "Cc1cc(-c2nnc3n2N=C(c2ccc(-c4ccccc4)cc2)CS3)n[nH]1", "Potency": "11.2 µM (active)"}
{"smiles": "C#CCOCCOCCOCCNc1nc(N2CCN(C(=O)CCCCCCCCCCNC(=O)[C@@H](CCC(=O)O)n3cc(CCCCCN)nn3)CC2)nc(N2CCN(C(=O)CCCCCCCCCCNC(=O)[C@H](CCCCN)n3cc(C[C@@H](C)CC)nn3)CC2)n1", "activity change, negative = inhibition": "-15.6% (inactive)"}
{"smiles": "COc1ccc(-c2nc3cc(NC(=O)Cc4ccc(OC)c(OC)c4)ccc3o2)cc1", "activity change, negative = inhibition": "3.85% (inactive)"}
{"smiles": "N#CCC(=O)Nc1ccc(C(=O)OCC(=O)NCc2ccc3c(c2)OCO3)cc1", "Potency": "10 µM (active)"}
{"smiles": "CCC(C)NC(=O)CSC1=Nc2ccccc2C2=NC(c3ccccc3)C(=O)N12", "note": "(centres undefined)", "activity change, negative = inhibition": "-14% (inactive)"}
{"smiles": "O=C(COC(=O)c1cccc(S(=O)(=O)N2CCc3ccccc32)c1)NC1CCS(=O)(=O)C1", "note": "(centres undefined)", "activity change, negative = inhibition": "0.352% (inactive)"}
{"smiles": "Cc1ccc(C)c(OCC(=O)Nc2cc(NC(=O)COc3cc(C)ccc3C)cc(C(=O)O)c2)c1", "Potency": "11.2 µM (active)"}
{"smiles": "Cc1ccc(NC(=O)CN2C(=O)N/C(=C/c3ccco3)C2=O)cc1", "Potency": "3.98 µM (active)"}
{"smiles": "CCOC(=O)C1CCN(C(=O)COC(=O)c2c(C)c(CC)nc3ccccc23)CC1", "activity change, negative = inhibition": "-0.892% (inactive)"}
{"smiles": "O=C(O)CP(=O)(c1ccccc1)c1ccccc1", "activity change, negative = inhibition": "-4.26% (inactive)"}
{"smiles": "Cn1c(=O)[nH]c(=O)c2c1nc(NCc1ccccc1)n2CCCc1ccccc1", "activity change, negative = inhibition": "-4.18% (inactive)"}
{"smiles": "C=CC[C@@H](CC(=O)N(CCO)Cc1ccccc1)C(=O)NCCOC(=O)[C@H](CC=C)CC(=O)OC(C)(C)C", "activity change, negative = inhibition": "2.02% (inactive)"}
{"smiles": "Cc1ccc(-c2c(C#N)c(N)nc3c2CCCCC3)o1", "activity change, negative = inhibition": "-15.5% (inactive)"}
{"smiles": "COc1cccc(NC(=O)c2ccccc2-c2nc(-c3cccc(C)c3)no2)c1", "activity change, negative = inhibition": "-16.3% (inactive)"}
